# About 79,000 compounds went through this panel and 15% of them were active in at least one assay; those are over-represented in the sample as a whole. Unmarked numbers belong to inactive results. The source made the active and inactive calls. Rule as the data show it: active = growth inhibition above about 70%; inactive = the rest.
# Assays:
# [1] = NCI Yeast Anticancer Drug Screen. Data for the rad52 strain (AID 147);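 also: 0% = growth of vehicle-treated control cultures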; conditions: S. cerevisiae rad52 mutant growth inhibition, hits give high values
# Outline: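 Genetically altered yeast (DNA damage repair defect) treated with compound; inhibition calculated relative to vehicle.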
# [2] = NCI Yeast Anticancer Drug Screen. Data for the wt1 strain (AID 149);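 also: 0% = growth of vehicle-treated wt1 cultures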; conditions: S. cerevisiae wt1 strain (SPY 50644) growth inhibition, hits give high values
# Outline: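 Using yeast strain wt1, compound-induced growth inhibition was determined against vehicle-treated cultures.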
# [3] = NCI Yeast Anticancer Drug Screen. Data for the rad50EPP+ strain (AID 151);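 also: 0% = growth of vehicle-treated control cultures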; conditions: S. cerevisiae rad50 mutant strain, hits give high values
# Outline: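 Strain rad50EPP+; compound exposure; % growth inhibition vs vehicle.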
# [4] = NCI Yeast Anticancer Drug Screen. Data for the mgt1 strain (AID 153); conditions: S. cerevisiae mgt1 mutant growth inhibition, hits give high values
# Outline: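 Read-out: yeast growth inhibition vs vehicle control. Strain mgt1, drawn from a panel altered in DNA damage repair or cell cycle control.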
# [5] = NCI Yeast Anticancer Drug Screen. Data for the rad50 strain (AID 155);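 also: 0% = growth of vehicle-only cultures of the same strain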; conditions: S. cerevisiae rad50 strain growth inhibition, hits give high values
# Outline: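 Relative growth inhibition (compound vs vehicle) was measured in yeast with a defined repair-gene alteration.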
# [6] = NCI Yeast Anticancer Drug Screen. Data for the mec2-1 strain (AID 157); conditions: S. cerevisiae mec2-1 strain, hits give high values
# Outline: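 Cells of the genetically defined mec2-1 yeast strain are incubated with test compound. Inhibition of growth is calculated against vehicle-treated controls.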
# [7] = NCI Yeast Anticancer Drug Screen. Data for the rad14 strain (AID 159);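 also: 0% = growth of vehicle-treated control cultures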; conditions: S. cerevisiae rad14 strain growth inhibition, hits give high values
# Outline: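 Screen for anticancer potential: a yeast strain altered in DNA damage repair is grown with compound, and reduced growth is quantified against vehicle controls.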
# [8] = NCI Yeast Anticancer Drug Screen. Data for the sgs1 mgt1 strain (AID 161);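 also: 0% = growth of cultures given vehicle only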; conditions: S. cerevisiae sgs1 mgt1 strain, hits give high values
# Outline: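 Read-out: growth inhibition vs vehicle controls. Cells: mutant yeast strain deficient in DNA damage repair.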
# [9] = NCI Yeast Anticancer Drug Screen. Data for the CLN2oe strain (AID 163);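 also: 0% = growth of vehicle-only control cultures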; conditions: S. cerevisiae CLN2oe strain, hits give high values
# Outline: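 Strain altered in cell-cycle control, incubated with compound; growth compared to solvent-treated controls.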
# [10] = NCI Yeast Anticancer Drug Screen. Data for the cln2 rad14 strain (AID 165);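 also: 0% = growth equal to vehicle treated cultures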; conditions: S. cerevisiae cln2 rad14 strain, hits give high values
# Outline: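 The screen exposed genetically defined yeast (cln2 rad14) to test compounds and scored growth inhibition relative to vehicle-treated controls.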
# [11] = NCI Yeast Anticancer Drug Screen. Data for the bub3 strain (AID 167); conditions: S. cerevisiae bub3 mutant strain, hits give high values
# Outline: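 Screening used yeast with an engineered genetic alteration affecting cell cycle control. Compound-exposed cultures were compared with vehicle cultures, and reduced growth was taken as inhibition.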
# [12] = NCI Yeast Anticancer Drug Screen. Data for the wt2 strain (AID 169);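 also: 0% = growth of vehicle-treated yeast cultures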; conditions: S. cerevisiae wt2 strain growth inhibition, hits give high values
# Outline: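 Steps: yeast strain treated with compound; growth recorded; inhibition calculated relative to cultures given vehicle alone.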
# [13] = NCI Yeast Anticancer Drug Screen. Data for the mlh1 strain (AID 171);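 also: 0% = growth of vehicle-treated control cultures of the same strain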; conditions: S. cerevisiae mlh1 strain growth inhibition, hits give high values
# Outline: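 Yeast screen: mutant strain plus compound, growth scored against vehicle control wells.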
# [14] = NCI Yeast Anticancer Drug Screen. Data for the sgs1 strain (AID 173);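 also: 0% = growth of vehicle-only control cultures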; conditions: S. cerevisiae sgs1 mutant, hits give high values
# Outline: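 Inhibition of yeast growth served as the measure. The mutant strain was treated with each compound, and growth was normalised to cultures receiving vehicle alone.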
# [15] = NCI Yeast Anticancer Drug Screen. Data for the mlh1 rad18 strain (AID 175); conditions: S. cerevisiae mlh1 rad18 strain growth inhibition, hits give high values
# Outline: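 Compound-treated yeast growth, normalised to vehicle controls. Strain bears defined DNA repair mutations.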
# [16] = NCI Yeast Anticancer Drug Screen. Data for the rad18 strain (AID 177); conditions: S. cerevisiae rad18 mutant growth inhibition, hits give high values
# Outline: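 Inhibition values reflect reduced yeast growth compared with vehicle-treated controls, using a strain engineered with a DNA damage repair defect.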
# [17] = at 5.0 µM (retest, dose inferred, filed as 0.5)
# [18] = at 50.0 µM (retest, dose inferred, filed as 5.0)
smiles,measurement,setting,value
COc1cc2oc3ccccc3c(=O)c2cc1CSc1ccccc1N,growth inhibition,[1]; at 1.2 µM,-1%
same,growth inhibition,[1]; at 3.7 µM,1%
same,growth inhibition,[1]; at 11.0 µM,1%
same,growth inhibition,[1]; at 33.0 µM,8%
same,growth inhibition,[1]; at 100.0 µM,8%
same,growth inhibition,[2]; at 1.2 µM,-1%
same,growth inhibition,[2]; at 3.7 µM,-1%
same,growth inhibition,[2]; at 11.0 µM,-1%
same,growth inhibition,[2]; at 33.0 µM,-2%
same,growth inhibition,[2]; at 100.0 µM,0%
same,growth inhibition,[3]; at 1.2 µM,-5%
same,growth inhibition,[3]; at 3.7 µM,1%
same,growth inhibition,[3]; at 11.0 µM,4%
same,growth inhibition,[3]; at 33.0 µM,14%
same,growth inhibition,[3]; at 100.0 µM,16%
same,growth inhibition,[4]; at 1.2 µM,1%
same,growth inhibition,[4]; at 3.7 µM,0%
same,growth inhibition,[4]; at 11.0 µM,-2%
same,growth inhibition,[4]; at 33.0 µM,-2%
same,growth inhibition,[4]; at 100.0 µM,6%
same,growth inhibition,[5]; at 1.2 µM,0%
same,growth inhibition,[5]; at 3.7 µM,0%
same,growth inhibition,[5]; [17],9%
same,growth inhibition,[5]; at 11.0 µM,1%
same,growth inhibition,[5]; at 33.0 µM,6%
same,growth inhibition,[5]; [18],26%
same,growth inhibition,[5]; at 50.0 µM,44.9%
same,growth inhibition,[5]; at 100.0 µM,7%
same,growth inhibition,[6]; at 1.2 µM,-2%
same,growth inhibition,[6]; at 3.7 µM,-1%
same,growth inhibition,[6]; [17],8%
same,growth inhibition,[6]; at 11.0 µM,-1%
same,growth inhibition,[6]; at 33.0 µM,2%
same,growth inhibition,[6]; [18],8%
same,growth inhibition,[6]; at 50.0 µM,-19.2%
same,growth inhibition,[6]; at 100.0 µM,15%
same,growth inhibition,[7]; at 1.2 µM,0%
same,growth inhibition,[7]; at 3.7 µM,-6%
same,growth inhibition,[7]; at 11.0 µM,-5%
same,growth inhibition,[7]; at 33.0 µM,-18%
same,growth inhibition,[7]; at 100.0 µM,-16%
same,growth inhibition,[8]; [17],3%
same,growth inhibition,[8]; [18],48%
same,growth inhibition,[8]; at 50.0 µM,39.8%
same,growth inhibition,[9]; at 1.2 µM,-4%
same,growth inhibition,[9]; at 3.7 µM,3%
same,growth inhibition,[9]; at 11.0 µM,-1%
same,growth inhibition,[9]; at 33.0 µM,2%
same,growth inhibition,[9]; at 100.0 µM,3%
same,growth inhibition,[10]; [17],2%
same,growth inhibition,[10]; [18],34%
same,growth inhibition,[10]; at 50.0 µM,27.5%
same,growth inhibition,[11]; at 1.2 µM,-1%
same,growth inhibition,[11]; at 3.7 µM,2%
same,growth inhibition,[11]; [17],4%
same,growth inhibition,[11]; at 11.0 µM,35%
same,growth inhibition,[11]; at 33.0 µM,54%
same,growth inhibition,[11]; [18],71% (active)
same,growth inhibition,[11]; at 50.0 µM,72.4% (active)
same,growth inhibition,[11]; at 100.0 µM,74% (active)
same,growth inhibition,[12]; at 1.2 µM,-1%
same,growth inhibition,[12]; at 3.7 µM,-2%
same,growth inhibition,[12]; at 11.0 µM,-2%
same,growth inhibition,[12]; at 33.0 µM,3%
same,growth inhibition,[12]; at 100.0 µM,7%
same,growth inhibition,[13]; at 1.2 µM,-5%
same,growth inhibition,[13]; at 3.7 µM,0%
same,growth inhibition,[13]; at 11.0 µM,-1%
same,growth inhibition,[13]; at 33.0 µM,2%
same,growth inhibition,[13]; at 100.0 µM,-7%
same,growth inhibition,[14]; at 1.2 µM,1%
same,growth inhibition,[14]; at 3.7 µM,1%
same,growth inhibition,[14]; at 11.0 µM,5%
same,growth inhibition,[14]; at 33.0 µM,15%
same,growth inhibition,[14]; at 100.0 µM,20%
same,growth inhibition,[15]; [17],15%
same,growth inhibition,[15]; [18],31%
same,growth inhibition,[15]; at 50.0 µM,39.9%
same,growth inhibition,[16]; at 1.2 µM,-14%
same,growth inhibition,[16]; at 3.7 µM,-7%
same,growth inhibition,[16]; at 11.0 µM,-12%
same,growth inhibition,[16]; at 33.0 µM,8%
same,growth inhibition,[16]; at 100.0 µM,3%
CC1=CN2C(c3ccccc3)=NON(c3ccc(C)cn3)C2C=C1 (stereo unspecified),growth inhibition,[1]; at 1.2 µM,2%
same,growth inhibition,[1]; at 3.7 µM,4%
same,growth inhibition,[1]; at 11.0 µM,-3%
same,growth inhibition,[1]; at 33.0 µM,1%
same,growth inhibition,[1]; at 100.0 µM,-7%
same,growth inhibition,[2]; at 1.2 µM,-3%
same,growth inhibition,[2]; at 3.7 µM,-3%
same,growth inhibition,[2]; at 11.0 µM,-3%
same,growth inhibition,[2]; at 33.0 µM,-3%
same,growth inhibition,[2]; at 100.0 µM,-5%
same,growth inhibition,[3]; at 1.2 µM,6%
same,growth inhibition,[3]; at 3.7 µM,1%
same,growth inhibition,[3]; at 11.0 µM,0%
same,growth inhibition,[3]; at 33.0 µM,-2%
same,growth inhibition,[3]; at 100.0 µM,-11%
same,growth inhibition,[4]; at 1.2 µM,-2%
same,growth inhibition,[4]; at 3.7 µM,0%
same,growth inhibition,[4]; at 11.0 µM,-2%
same,growth inhibition,[4]; at 33.0 µM,-1%
same,growth inhibition,[4]; at 100.0 µM,-3%
same,growth inhibition,[5]; at 1.2 µM,6%
same,growth inhibition,[5]; at 3.7 µM,2%
same,growth inhibition,[5]; [17],-5%
same,growth inhibition,[5]; at 11.0 µM,-6%
same,growth inhibition,[5]; at 33.0 µM,1%
same,growth inhibition,[5]; [18],12%
same,growth inhibition,[5]; at 50.0 µM,-4.35%
same,growth inhibition,[5]; at 100.0 µM,-11%
same,growth inhibition,[6]; at 1.2 µM,-3%
same,growth inhibition,[6]; at 3.7 µM,-2%
same,growth inhibition,[6]; [17],-24%
same,growth inhibition,[6]; at 11.0 µM,-3%
same,growth inhibition,[6]; at 33.0 µM,-2%
same,growth inhibition,[6]; [18],-21%
same,growth inhibition,[6]; at 50.0 µM,19.8%
same,growth inhibition,[6]; at 100.0 µM,-4%
same,growth inhibition,[7]; at 1.2 µM,4%
same,growth inhibition,[7]; at 3.7 µM,0%
same,growth inhibition,[7]; at 11.0 µM,-4%
same,growth inhibition,[7]; at 33.0 µM,-2%
same,growth inhibition,[7]; at 100.0 µM,-9%
same,growth inhibition,[8]; [17],-15%
same,growth inhibition,[8]; [18],20%
same,growth inhibition,[8]; at 50.0 µM,18%
same,growth inhibition,[9]; at 1.2 µM,2%
same,growth inhibition,[9]; at 3.7 µM,-2%
same,growth inhibition,[9]; at 11.0 µM,-4%
same,growth inhibition,[9]; at 33.0 µM,-2%
same,growth inhibition,[9]; at 100.0 µM,-7%
same,growth inhibition,[10]; [17],-23%
same,growth inhibition,[10]; [18],-17%
same,growth inhibition,[10]; at 50.0 µM,-12.7%
same,growth inhibition,[11]; at 1.2 µM,-2%
same,growth inhibition,[11]; at 3.7 µM,-2%
same,growth inhibition,[11]; [17],-25%
same,growth inhibition,[11]; at 11.0 µM,-6%
same,growth inhibition,[11]; at 33.0 µM,-4%
same,growth inhibition,[11]; [18],10%
same,growth inhibition,[11]; at 50.0 µM,46%
same,growth inhibition,[11]; at 100.0 µM,-4%
same,growth inhibition,[12]; at 1.2 µM,-7%
same,growth inhibition,[12]; at 3.7 µM,-7%
same,growth inhibition,[12]; at 11.0 µM,-10%
same,growth inhibition,[12]; at 33.0 µM,-13%
same,growth inhibition,[12]; at 100.0 µM,-7%
same,growth inhibition,[13]; at 1.2 µM,0%
same,growth inhibition,[13]; at 3.7 µM,-2%
same,growth inhibition,[13]; at 11.0 µM,-3%
same,growth inhibition,[13]; at 33.0 µM,-1%
same,growth inhibition,[13]; at 100.0 µM,-4%
same,growth inhibition,[14]; at 1.2 µM,-23%
same,growth inhibition,[14]; at 3.7 µM,-16%
same,growth inhibition,[14]; at 11.0 µM,-2%
same,growth inhibition,[14]; at 33.0 µM,-7%
same,growth inhibition,[14]; at 100.0 µM,2%
same,growth inhibition,[15]; [17],-15%
same,growth inhibition,[15]; [18],50%
same,growth inhibition,[15]; at 50.0 µM,1.65%
same,growth inhibition,[16]; at 1.2 µM,3%
same,growth inhibition,[16]; at 3.7 µM,3%
same,growth inhibition,[16]; at 11.0 µM,-1%
same,growth inhibition,[16]; at 33.0 µM,1%
same,growth inhibition,[16]; at 100.0 µM,-7%

# Reference: PubChem BioAssay (NCI)
